Experimental data: ChEMBL document CHEMBL4513216, “Probing the Open Global Health Chemical Diversity Library for Multistage-Active Starting Points for Next-Generation Antimalarials” (ACS Infect Dis, 2020)
Among all 68,000 compounds or so, about 2,700 (4%) showed an effect of 50% or more. What follows is part of a selection rich in strong results, with near analogues and random picks from the rest.

Tested on: Plasmodium berghei
Assay: Screen against P. berghei liver stage (PbLuc), transformed with Luciferase, at 2uM
Format: functional, HepG2
Conditions: tested at 2 uM

Structure (SMILES) | INHIBITION [%]
CC(NC(=O)CCn1cccn1)c1ccc(-n2ccnn2)cc1 (stereo not given) | -33.92
CNC(=O)C1(CCCc2cccnc2)CCCCN1 (stereo not given) | 32.95
COc1ccc(OC)c(CN(C)c2ncc(S(N)(=O)=O)s2)c1 | -28.18
NS(=O)(=O)c1ccc(F)c(C(=O)NCCSc2ccccn2)c1 | 32.97
CO[C@H]1CCN(C(=O)Cc2ccsc2)[C@@H]2CN(CC3CC3)C[C@H]12 | 22.16
CCN(CC)C1(Cc2cc(CC(C)C)on2)COC1 | 32.59
CCCS(=O)(=O)NC(=O)c1ccc(CC)o1 | 10.48
COc1ccc(C2=Nn3c(CN)nnc3-c3ccccc3C2)cc1 | 42.64
CCCN1CCC(c2nc3ccc(-c4ccccc4)cn3n2)CC1 | 13.16
Cc1cc(N2CCC(Cc3cnccn3)C2)ncn1 (stereo not given) | -10.89
Cc1nn(C)c(C)c1C1CCCN1Cc1cccc(C(N)=O)c1 (stereo not given) | 15.91
CC(=O)N1CCO[C@@H]2CN(C(=O)NCc3ccccc3)CC[C@@H]2C1 | 11.79
Cc1occc1C(=O)N1CCOCC2(CCN(Cc3nccs3)C2)C1 (stereo not given) | 3.85
CCc1nc(C)c(-c2nccn2CC2CCCCO2)[nH]1 (stereo not given) | 54.75
CCCN1CCN(S(=O)(=O)c2ccccc2OC)[C@H]2CS(=O)(=O)C[C@H]21 | 52.45
CCCc1noc(C2CCN(S(=O)(=O)c3cccs3)CC2)n1 | -64.06
CCc1csc(C2CCCN(C(=O)C3=NN(CC)C(=O)CC3)C2)n1 (stereo not given) | 3.9
CN(Cc1nc(Cc2ccccc2F)no1)CC1Cc2ccccc2O1 (stereo not given) | 60.9
CCC(NC1CCCC1)c1ccc(S(C)(=O)=O)cc1 (stereo not given) | 58.65
COC[C@H]1CC[C@H]2[C@H](CCN2C(=O)c2ccncc2F)O1 | 39.51
Cc1ccc(CN2CC[C@H]3[C@H](CO[C@H]3CN(C)C)C2)o1 | -0.69
CN(C)CCN(C)C(=O)Cn1cccc2cc(-c3ccc(F)cc3)nc1-2 | 31.81
Fc1cccc(C2(CNC3CCOC4(CCOCC4)C3)CCOCC2)c1 (stereo not given) | -8.87
Cc1cc(C)c(CNC(=O)C2CCN(c3cnccn3)CC2)c(=O)[nH]1 | -7.02

Structure (SMILES) | INHIBITION [%]
COCCN(Cc1cccc(OCCO)c1)Cc1ccccc1F | 58.42
CCc1nc(CN2CCN(C(=O)c3cc(C)nn3C)CC2)cs1 | 53.98
N#Cc1cccc(CN2CCC3(CC(C(=O)NCC4CC4)=NO3)C2)c1 (stereo not given) | 7.35
Cc1ccn2c(=O)cc(CSCC(=O)Nc3nnc(C(C)C)s3)nc2c1 | 4.89
COC(=O)C1CCN(C(=O)c2nnc3ccc(Cl)cc3n2)CC1 | 24.52
Cc1nn(C)c(C)c1C(=O)NCc1ccnc(OCC(F)(F)F)c1 | 11.09
CCCNC(=O)CN1CCN(Cc2csc(C(C)(C)C)n2)CC1 | 22.1
CC(COc1ccc(F)cc1F)NC(=O)NCCN1CCOCC1 (stereo not given) | -30.55
Cc1cc(CN2CCCC(Cn3cncn3)C2)on1 (stereo not given) | 59.54
O=C(NCCCc1ccco1)c1ccc(N2CCOCC2)cc1 | -89.85
Fc1cc(Cl)cnc1N1CCCC(c2nccn2Cc2ccncc2)C1 (stereo not given) | 17.69
Cc1cccc(CN2CC[C@H]3[C@H]2CCN3C(=O)c2cnn(C)c2)n1 | 51.4
Cc1cnc(C(=O)N2CCN3C[C@H](OCc4cccnc4)C[C@H]3C2)cn1 | -35.38
Cc1cc(C[C@@H]2COC[C@H]2NCc2ccccc2C(F)(F)F)on1 | 32.31
CS(=O)(=O)Cc1nc(CNc2ccc(F)c(F)c2)cs1 | 56.49
COc1ccc(-n2cnnc2CC2CCNCC2)cc1 | -22
COc1ccc(-c2nnc(CNCCn3cccn3)o2)cc1 | -16.99
O=S(=O)(Cc1cccc(Cl)c1)CC(O)Cn1cccn1 (stereo not given) | -17.17
CC(C)c1nccn1C1CCCN(C(=O)c2ccc3c(c2)OCO3)C1 (stereo not given) | 4.5
CCOc1ccc(Cl)cc1C1CCCCN1 (stereo not given) | 14.61
O=C1[C@H]2CN(Cc3ccccc3)C[C@H]2CN1c1cncnc1 | 37.15
COc1c(CNC(c2ccccc2)c2ccc(F)cc2)c(C)nn1C (stereo not given) | 13.67
CCn1cc(NC(=O)C2CCN(Cc3nc(C)c(C)s3)CC2)cn1 | -3.36
Cc1nc(C(=O)N2CCCCC2)nn1-c1ccccc1Cl | 60.09

Structure (SMILES) | INHIBITION [%]
CCS(=O)(=O)NC1CCCN(c2ccc(F)cc2C)C1=O (stereo not given) | -13.11
NC(=O)CN1CCC(C(=O)NCCn2cc(Cl)cn2)CC1 | -10.84
CSC(C)(C)CNC(=O)NCc1cccc(-n2ccnc2)c1 | -27.12
Cc1nc2ncc3c(=O)n(C)ccc3n2n1 | -42.16
FC1(F)CCN(Cc2ccccn2)CC12CCN(c1cccnc1)C2 (stereo not given) | 2.07
CC(NC(=O)N1CCC(OCc2ccccc2)CC1)c1nncn1C (stereo not given) | 29.11
CNS(=O)(=O)CCN1CC(c2ccccc2)(c2ccccc2)CCC1=O | 40.51
Cc1nc(NCc2nonc2C)cc(C(C)Cn2nc(C)c(C)c2C)n1 (stereo not given) | 84.94
Cc1c(C(=O)NCCC(=O)N2CCCC2)cccc1-c1ccccn1 | 59.67
CN(C)S(=O)(=O)c1csc(C(=O)N2CCC(C(N)=O)CC2)c1 | -0.24
Cc1ccc(CN(C)C(=O)CN2CCCC(Cn3cncn3)C2)cc1 (stereo not given) | 10.4
Cn1ccnc1CN(CCO)Cc1ccc(C(F)(F)F)cc1 | 9.42
CS(=O)(=O)c1cccc(S(=O)(=O)NC(=O)CC2CCCCC2)c1 | -20.19
CCc1ccc(C(=O)NC2CCN(c3cnn(C)c3)C2=O)o1 (stereo not given) | 26.65
Cc1nccc(NCc2cc3n(n2)CCCN(C(=O)C2CCC2)C3)n1 | 55.7
CCC(O)CN1CCN(C(=O)CCSC)CC1 (stereo not given) | -38.59
Cc1cc(C)n(CC2CCCN2C(=O)c2c(C)noc2C)n1 (stereo not given) | -27.28
CC(C)(C)C(=O)NCCC(=O)N1CCC(Nc2cccnn2)CC1 | -27.69
COc1ccc(SC(C)C(=O)N2CCC(NC(=O)C3CC3)CC2)cc1 (stereo not given) | 61.74
O=C(c1ccc(=O)[nH]n1)N1CCCC(O)(CN2CCC(F)(F)CC2)CC1 (stereo not given) | 23.7
CC(C)c1cc(C(=O)N2CCC3(CC2)c2ccccc2[C@@H](N)[C@@H]3O)cs1 | 16.28
CN1CC2(CCN(C(=O)c3ccc4c(=O)n(C)cnc4c3)C2)OC1=O (stereo not given) | 52.03
